# In the library only some 18% were active in any assay of this set; here they are far more common.
# LDHA inh – LDHA (human) enzyme inhibition; activity change, % (values are at about 110 or 230 µM); P00338; purified LDHA, NADH/diaphorase-resazurin fluorescence; stronger effect = lower value; 480,000 tested, 0.15% active; in the data active means activity change below about -30%; inconclusive means mostly about -25% to -30%;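 further: plate controls were DMSO wells for no effect and wells without enzyme for full effect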
#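 Enzyme activity of human lactate dehydrogenase 5 (2 nM; 0.06 mM NADH, 0.2 mM pyruvate, 5 min, RT) is measured via a resazurin/diaphorase fluorescence readout of residual NADH.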
# DT40 TDP1 no CPT – qHTS for Inhibitors of human tyrosyl-DNA phosphodiesterase 1 (TDP1): qHTS in cells in absence of CPT; DT40 Tdp1-/- hTDP1 cells, no CPT, ATP luminescence, 48 h; Potency, µM (titrated, usually from 46.2 µM), without a hit: at the top dose activity change, negative = growth inhibition, actives largely listed as inhibitors; 420,000 tested, 15% active; further: potency means the concentration at half of the fitted maximal effect; nearly all actives have a fitted effect of over 55% in size
#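 Growth of hTDP1-complemented DT40 Tdp1-knockout cells is measured by ATP luminescence after at least 48 hr compound exposure at 37 °C, with DMSO substituting for the 20 nM CPT used in the parallel screen.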
# VP16 counter – counter-screen for ROR gamma inhibitors: Gal4-VP16 reporter; Potency, µM (highest dose often 53.6 µM), for the others: at the top dose activity, negative = inhibition, most hits filed as inhibitors; AID 2546; 310,000 tested, 3.5% active; Drosophila S2 Gal4-VP16 UAS-luciferase, luminescence, 20 h;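 further: Gal4-VP16 expression switched on by copper sulfate through the metallothionein promoter; potency means the concentration at half of the fitted maximal effect; nearly all actives have a fitted effect of over 50% in size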
# RORg inh – blocks mouse ROR gamma transcriptional activity; P51450; Drosophila S2 Gal4-RORgamma UAS-luciferase reporter, 20 h; Potency, µM (highest dose often 53.6 µM), inactives show top-dose activity change, negative = inhibition, usual class: inhibitors; 310,000 tested, 5.4% active; AID 2551; further: potency means the concentration at half of the fitted maximal effect; nearly all actives have a fitted effect of over 60% in size
# Target sequence (P51450 whole entry, looked up, the tested form may be a part): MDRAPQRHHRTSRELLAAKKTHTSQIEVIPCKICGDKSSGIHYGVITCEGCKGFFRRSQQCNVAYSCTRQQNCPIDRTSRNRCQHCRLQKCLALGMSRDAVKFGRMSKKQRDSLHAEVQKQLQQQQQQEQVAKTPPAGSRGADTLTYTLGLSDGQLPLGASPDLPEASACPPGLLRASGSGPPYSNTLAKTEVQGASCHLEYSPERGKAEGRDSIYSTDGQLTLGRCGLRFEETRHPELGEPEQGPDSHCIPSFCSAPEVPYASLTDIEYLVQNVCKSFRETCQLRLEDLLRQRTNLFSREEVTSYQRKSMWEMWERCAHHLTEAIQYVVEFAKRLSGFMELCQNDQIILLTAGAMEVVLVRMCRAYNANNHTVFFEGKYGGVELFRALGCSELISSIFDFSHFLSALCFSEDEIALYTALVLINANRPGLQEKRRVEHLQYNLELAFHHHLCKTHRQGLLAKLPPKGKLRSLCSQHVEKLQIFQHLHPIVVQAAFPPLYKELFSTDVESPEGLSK
#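 Schneider cells (Drosophila), stable Gal4 DBD–ROR gamma + UAS-luc; 1 hr cmpd preincubation; Cu2+ induction 700 uM final; 20 hr ambient; luminescence.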
# IL1B secr inh – inhibitors of inflammasome signaling (IL-1 beta secretion); AID 743279; 360,000 tested, 4.7% active; activity change, % at 57.5 µM; THP-1 LPS/ATP IL-1B secretion, AlphaLISA, 16 h; stronger effect = lower value; in the data active means activity change below about -50%; inconclusive means mostly about -30% to -49%
#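 THP-1 cells pretreated 1 hr with compounds (up to 57.5 uM final), then stimulated with LPS (250 ng/mL final) plus ATP (1.25 mM final); secreted IL-1B measured by AlphaLISA after 16 hr, decreased signal indicating inhibition.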
# DT40 TDP1 CPT – growth inhibition of DT40 Tdp1-/-;hTDP1 cells with camptothecin (screen for TDP1 inhibitors). chicken DT40 Tdp1-/-;hTDP1 cells + 20 nM CPT, ATP luminescence, 48 h. 420,000 tested, 12% active. Potency, µM (titrated, usually from 46.2 µM), for inactives: at the highest dose activity change, negative = growth inhibition, usual class: inhibitors; further: potency means the concentration at half of the fitted maximal effect; nearly all actives have a fitted effect of over 55% in size
#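 Chicken DT40 Tdp1-/- cells complemented with human TDP1, 400 cells/well, exposed to compounds plus 20 nM camptothecin for at least 48 h at 37 C; viability read as ATP content by CellTiter-Glo luminescence.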
# An asterisk follows results filed as active; ? = inconclusive; . = no result shown; [ ] = remark or other dose. Unless noted, the call rests on the fitted dose curve; in most records, active means well fitted curve in the direction sought with a large enough effect; inconclusive means small, poorly fitted or top-dose-only effect, or another doubt; inactive means no such curve, though single readings can be large; an effect the other way counts as inactive or inconclusive. Unless noted, on the % scale 0 is the no-effect control and ±100 the full control effect.
SMILES,LDHA inh,DT40 TDP1 no CPT,VP16 counter,RORg inh,IL1B secr inh,DT40 TDP1 CPT
Cc1ccc(N=C2NC(=O)/C(=C\c3ccco3)S2)cc1,1.4,?,?,27.7%,0.0,-29.2%
COCC(=O)Nc1cc([N+](=O)[O-])ccc1C,6.0,?,-2.4%,0.6%,-5.3,23.1µM*
CNc1nc(-c2cc(C)n(-c3cc(C)on3)c2C)cs1,6.3,.,.,.,.,.
O=C(Cc1ccccc1)Nc1cccc(N2C(=O)C=CC2=O)c1,-5.6,4.61µM*,5.01µM*,3.55µM*,-67.3*,5.17µM*
Cc1ccc(-c2ccnc3c(Cl)c(C)nn23)cc1,-3.5,?,-1.5%,-23.4%,3.8,?
CCCNC(=O)C1CCN(Cc2cc3ccccc3n2Cc2ccccc2)CC1,1.3,18.4µM*,.,.,.,?
O=C(c1c(F)cccc1F)N1CCN(c2cccc(C(F)(F)F)c2)CC1,-6.5,?,17.8µM*,?,-28.7,?
O=C/C(=C\Nc1ccc(Cl)cn1)c1nc2cc(Cl)ccc2o1,-3.5,?,-3.4%,?,34.0,?
Cc1cc2ccccc2n1CCNC(=O)c1ccccc1,11.7,?,2.51µM*,4.47µM*,-10.5,?
CCOC(=O)c1sc2ncnc(N3CCN(C(=O)OCC)CC3)c2c1C,0.3,?,.,-43.8%[0.365 µM],?,14.6µM*
CC(C)(C)c1ccc(C(=O)NCC(c2cccs2)S(=O)(=O)c2cccs2)cc1 (stereo not given),-2.4,?,.,.,.,?
Cc1ccc(NC(=O)COc2ccc3oc4c(c3c2)CCCC4)cc1C,-3.1,-27.4%,.,.,.,-25.6%
COc1ccc(/C=C2\COc3ccccc3C2=O)c(OC)c1,5.1,?,23.6%,18.6%,2.2,20.6µM*
CCc1cc(=O)oc2c(C)c(OC(C)C(=O)NCc3ccncc3)ccc12 (stereo not given),4.3,.,.,.,.,.
COc1ccc(C(=O)N(Cc2ccccc2)c2cccc(C)c2)c(OC)c1OC,-0.7,?,-8.9%,0.6%,-9.9,?
CSc1ccc(/C=C2\N=C(c3cccs3)OC2=O)cc1,5.1,.,.,.,.,.
CCCCNC(=S)Nc1cc([N+](=O)[O-])ccc1C,-2.3,-4.3%,?,11.2µM*,-4.9,-0.2%
CNC(=S)N/N=C/c1ccccc1Cl,-5.4,?,5.62µM*,3.98µM*,-50.0*,?
O=C(O)C(c1c(-c2ccccc2)[nH]c2ccccc12)N1CCN(Cc2cccnc2)CC1 (stereo not given),7.5,.,.,.,.,.
CC1CC2(C)Oc3ccccc3CC2C(C)C1CNCCCN(C)C (stereo not given),2.2,1.16µM*,?,?,?,4.11µM*
CCN(CC)CCNC(=O)c1ccc(Cl)c(S(=O)(=O)Nc2ccc(Cl)cc2)c1,-9.9,-2.7%,20µM*,?,-9.5,-12.3%
O=[N+]([O-])c1ccccc1/C=N/NS(=O)(=O)c1ccccc1,7.6,.,.,.,.,.
Cc1ccc2oc(C(=O)N(C)Cc3ccc(C)o3)c(C)c2c1,-0.8,16.4µM*,3.2%,11.1%,0.0,8.2µM*
COc1ccc(CNC(=O)CN(c2ccc(C)cc2)S(=O)(=O)c2c(C)n[nH]c2C)cc1,-13.8,?,.,.,.,-10.9%
Cc1cc(C(F)(F)F)c(C#N)c(SCC(=O)Nc2nc3cc(Br)ccc3s2)n1,-9.5,-25.5%,?,-3.7%,-145.9*,4.0%
SMILES,LDHA inh,DT40 TDP1 no CPT,VP16 counter,RORg inh,IL1B secr inh,DT40 TDP1 CPT
C=C(C)COc1ccc(-c2nc(N)ncc2Oc2ccc(OC)cc2)c(O)c1,4.6,29.1µM*,-25.1%,9.5%,0.0,?
CCCCCCCCCCCC[n+]1ccc(C)c2ccccc21,.,2µM*,.,.,.,2µM*
CCC(=O)NC(=S)Nc1cccc(NC(=O)CC)c1,-4.1,-16.6%,2.9%,-20.7%,5.7,-19.3%
O=C(NOC(=O)c1ccccc1)c1ccccc1,-9.6,23.1µM*,-4.3%,20.1%,2.9,?
COc1cc2c(cc1OC)C(COc1ccc3c(C)cc(=O)oc3c1)N(C(=O)c1ccc(C)c(C)c1)CC2 (stereo not given),-3.6,16.4µM*,.,.,.,?
CCOC(=O)c1c(C)c(C(=O)Nc2ccc(Br)cc2C)c(C)n1C,12.7,.,.,.,.,.
CSc1ccc(CN(C)C(=O)COc2ccc(C(=O)c3ccccc3)cc2)cc1,-1.8,14.6µM*,-5.5%,20.4%,22.6,?
Oc1ccc(Cl)cc1CNc1ccc(Br)cn1,5.7,-19.6%,?,?,?,-12.7%
O=C(Nc1ccc(-c2cnco2)cc1)c1ccc(Cl)cc1,-18.8,-6.1%,1.0%,-20.8%,?,9.0%
CCOC(=O)Nc1ccc2c(c1)N(C(=O)N(C)C)c1ccccc1CC2,-2.2,29.1µM*,8.6%,42.2%,0.0,?
CONC(=O)C(NC(=O)C12CC3CC(CC(C3)C1)C2)C(C)C (stereo not given),0.1,.,.,.,.,.
COC(=O)c1ccc(OCC(=O)NCC(F)(F)F)cc1,-10.6,.,.,.,.,.
Cc1nc(N2CCN(c3ccccn3)CC2)c2c(C)c(C(=O)Nc3ccc(Br)cc3C)sc2n1,-0.5,?,13.0%,-4.1%,-24.2,16.4µM*
Nc1ccc(-c2ncc(-c3ccccc3)o2)cc1,-1.3,?,-17.0%,-25.5%,-59.4*,-0.6%
CCOc1ccccc1NC(=O)C1CCCN(S(=O)(=O)c2ccc(OC)c(C)c2)C1 (stereo not given),0.9,16.4µM*,0.4%,18.4%,-1.9,?
CCNC(=O)c1cc2c(c(-c3cccc(-c4cncnc4)c3)n1)[C@@H](CCO)N(C(C)=O)C2,-3.8,-5.3%,.,.,29.3,-12.4%
CC(=O)c1cccc(NC2c3ccccc3C(=O)N2Cc2ccc3c(c2)OCO3)c1 (stereo not given),1.4,20.6µM*,5.1%,51.3%,-10.0,?
COc1cc2c(cc1OC)C(c1cccs1)N(C(=O)C(C)C)CC2 (stereo not given),0.0,-25.6%,0.6%,-3.2%,10.2,?
O=C(OCc1cn([C@H]2CN(C(=O)C3CCCCC3)[C@@H](c3ccccc3)C[C@@H]2O)nn1)c1ccccc1,-22.0,20.6µM*,.,.,32.5,?
CCCc1cc(C(=O)OC)c(NC(=O)CC2Sc3ccc(C(F)(F)F)cc3NC2=O)s1 (stereo not given),-4.3,.,.,.,.,.
CNC(=O)c1[nH]cnc1C(=O)Nc1ccc(Cl)cc1,-7.8,?,7.08µM*,3.98µM*,-12.2,-29.1%
CC(C)CCOc1ccc(Oc2nc(N(C)C)nc(N(C)C)n2)nn1,-8.0,?,.,.,.,18.4µM*
CCN(C(C)=O)c1cccc2ccccc12,-2.7,-1.8%,-0.1%,7.9%,11.6,3.2%
COc1ccc(/C(C)=N\Nc2nc(-c3ccccc3)cc(=O)[nH]2)cc1,-8.3,-15.5%,-19.1%,-17.5%,10.4,-18.2%
Cc1ccc(-c2cnc3cc(C)nn3c2)cc1,-0.7,?,12.6µM*,11.2µM*,-14.9,-3.6%
C=CCN(Cc1cccs1)C(=O)c1cccs1,-1.8,.,.,.,.,.
COc1cc2c(cc1OC)C(COc1ccc3c(C)cc(=O)oc3c1)N(C(=O)c1ccc(C)cc1)CC2 (stereo not given),-16.4,?,.,.,.,?
COc1cc(CNc2ccc(N3CCOCC3)cc2)cc(Br)c1OC,-4.1,16.4µM*,?,13.4%,-14.8,?

# Assay outcomes deposited in PubChem by National Center for Advancing Translational Sciences (NCATS).
